Source: PubChem
MPTP inh: permeability transition pore inhibition; isolated mouse mitochondria, Ca2+ swelling absorbance, 30 min; inhibition, % at 10 µM; 360,000 compounds, 1.4% hits; AID 602449;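 active = inhibition of 50% or more, scaled per plate between neutral and stimulator controls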;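 note: 0% = DMSO wells given calcium and 100% = 1 mM EGTA wells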
CSC inhib: blocks cancer stem cells; cancer stem cell-like cells viability, luminescence; inhibition, % at 7.5 µM; 300,000 compounds, 1.1% hits; in the data active = inhibition above about 75%; tested in HMLE shEcad cells
NR3A LBD binder: NR3A (human) ligand-binding domain modulation; Tm shift relative to glycine control, % at 25 µM; AID 1259313; 340,000 compounds, 2.5% hits; NR3A LBD differential scanning fluorimetry, Tm shift; 0% = protein alone, 100% = glycine-bound protein;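 active = melting temperature shift of at least 10% of the positive control shift, at one fixed dose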
SKKanGAS inh: SKKanGAS growth inhibition; 300,000 compounds, 1.3% hits; inhibition, % at 7.5 µM; AID 1662; S. pyogenes SKKanGAS, kanamycin growth, BacTiter-Glo, 6 h;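 active = mean replicate score, as percent of positive control median, at least 50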;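 note: strain carries kanamycin resistance gene driven by streptokinase promoter and grows in 40 µg/ml kanamycin; loss of luminescence reflects streptokinase promoter inhibition or plain growth inhibition; 0% = median of DMSO wells and 100% = positive control at its reference dose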
Beta apoptosis: blocks beta cell apoptosis. INS-1E cytokine-induced death, ATP luminescence, 48 h; percent of positive-control rescue, neutral wells zero. protection from apoptosis, % (concentration not given with the values). 300,000 compounds, 0.8% hits;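 active = Every replicate reaches about 75%, or at least half do and their mean reaches it too, limit read from the data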;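 note: 0% = cytokine-treated negative control wells and 100% = positive control rescue; higher means more ATP so stronger rescue from cytokine killing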
Mdm2 MdmX PPI: inhibitors of human Mdm2/MdmX interaction; SaOS-2 split-luciferase Mdm2/MdmX complementation, luminescence; inhibition, % at 8 µM; 330,000 compounds, 3% hits; AID 485346;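 active = inhibition of at least 50% at 8 µM in the primary screen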
Target sequence (O15151 whole entry, looked up): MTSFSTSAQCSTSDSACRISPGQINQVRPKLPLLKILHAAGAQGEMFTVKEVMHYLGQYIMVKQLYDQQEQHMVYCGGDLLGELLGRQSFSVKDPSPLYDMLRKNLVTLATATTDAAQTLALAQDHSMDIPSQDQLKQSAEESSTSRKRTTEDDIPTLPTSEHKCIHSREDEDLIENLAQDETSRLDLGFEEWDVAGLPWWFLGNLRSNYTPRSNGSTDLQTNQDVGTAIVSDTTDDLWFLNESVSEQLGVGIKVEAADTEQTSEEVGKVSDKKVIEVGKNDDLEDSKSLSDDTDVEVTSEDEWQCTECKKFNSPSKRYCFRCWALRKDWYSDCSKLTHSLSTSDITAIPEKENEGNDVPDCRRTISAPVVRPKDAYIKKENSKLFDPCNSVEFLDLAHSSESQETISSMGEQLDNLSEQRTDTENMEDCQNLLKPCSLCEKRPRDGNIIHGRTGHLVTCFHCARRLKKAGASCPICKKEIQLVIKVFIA
Target sequence (Q00987 whole entry, looked up): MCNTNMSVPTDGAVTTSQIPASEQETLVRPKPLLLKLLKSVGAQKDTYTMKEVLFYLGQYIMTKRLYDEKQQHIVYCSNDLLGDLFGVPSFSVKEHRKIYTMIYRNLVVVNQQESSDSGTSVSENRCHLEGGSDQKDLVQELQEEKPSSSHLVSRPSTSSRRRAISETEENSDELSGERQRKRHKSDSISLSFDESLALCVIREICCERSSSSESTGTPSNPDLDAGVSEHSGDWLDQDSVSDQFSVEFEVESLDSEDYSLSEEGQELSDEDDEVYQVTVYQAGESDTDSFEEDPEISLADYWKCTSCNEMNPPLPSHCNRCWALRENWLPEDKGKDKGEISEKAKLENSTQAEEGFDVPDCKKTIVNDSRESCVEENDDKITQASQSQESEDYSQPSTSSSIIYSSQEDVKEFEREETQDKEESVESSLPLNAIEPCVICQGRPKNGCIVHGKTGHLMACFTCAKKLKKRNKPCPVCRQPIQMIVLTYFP
* = called active by the depositor. Sampled rows, rich in hits. Any-hit rate of the full collection: about 6.9%.

How did CCC(=O)N1CCN(c2ccc(NC(=O)c3ccc([N+](=O)[O-])o3)cc2Cl)CC1 do in these assays?
MPTP inh: 1; NR3A LBD binder: -10; SKKanGAS inh: 18

What do the screens show for `O=C(O)c1ccc(NS(=O)(=O)c2ccc(N3CCCC3)c([N+](=O)[O-])c2)cc1`?
MPTP inh: 0; CSC inhib: -2; NR3A LBD binder: 10*; SKKanGAS inh: 17; Beta apoptosis: 1; Mdm2 MdmX PPI: -10

What do the screens show for `O=C(COc1ccc(-c2ccccc2)cc1)N1CCN(C(=O)c2cccnc2)CC1`?
MPTP inh: -3; CSC inhib: -3; NR3A LBD binder: 12*; SKKanGAS inh: 0; Beta apoptosis: -7; Mdm2 MdmX PPI: 31

Results for O=C1NCCCc2c1no[n+]2[O-] ?
MPTP inh: -2; CSC inhib: -7; NR3A LBD binder: 11*; SKKanGAS inh: 9; Beta apoptosis: -2; Mdm2 MdmX PPI: 4

Results for COc1cc(/C=C/C(=O)Nc2ccc3nc4n(c(=O)c3c2)CCCC4)cc(OC)c1OC ?
MPTP inh: 0; CSC inhib: 18; NR3A LBD binder: -2; SKKanGAS inh: 13; Beta apoptosis: 8; Mdm2 MdmX PPI: 43

Results for CC1CCCCN1S(=O)(=O)c1ccc(C(=O)Nc2nnc(-c3ccccc3Cl)o2)cc1 (configuration not stated) ?
MPTP inh: -24; CSC inhib: 42; NR3A LBD binder: -5; SKKanGAS inh: 97*; Mdm2 MdmX PPI: 41

Results for O=[N+]([O-])c1cccc(N=Cc2ccccc2)c1 ?
MPTP inh: 0; NR3A LBD binder: -3

What do the screens show for `O=C(Nc1ccc2nsnc2c1)c1ccc2c(c1)OCO2`?
MPTP inh: 0; CSC inhib: 0; NR3A LBD binder: 14*; Beta apoptosis: 11; Mdm2 MdmX PPI: -98

What do the screens show for `CC1CCN(C(=O)Cn2c(=O)n(Cc3ccco3)c(=O)c3sccc32)CC1`?
MPTP inh: -3; CSC inhib: 4; NR3A LBD binder: -1; SKKanGAS inh: 2; Beta apoptosis: -4; Mdm2 MdmX PPI: 13

How did CCc1ccc(OCC(=O)Nc2ccc(S(=O)(=O)Nc3cc(C)on3)cc2)c(Br)c1 do in these assays?
MPTP inh: 1; CSC inhib: -2; NR3A LBD binder: -7; SKKanGAS inh: 8; Beta apoptosis: -1; Mdm2 MdmX PPI: 0

What do the screens show for `COc1ccc(CC(=O)N2CCc3cc(OC)c(OC)cc3C2O)cc1OC` (configuration not stated)?
MPTP inh: 0; CSC inhib: -9; NR3A LBD binder: 10*; SKKanGAS inh: -3; Beta apoptosis: -1; Mdm2 MdmX PPI: 9

How did CN(C)C1=NC[C@H](Cc2ccccc2)N1CCC1CCCC1 do in these assays?
MPTP inh: 1; CSC inhib: 3; NR3A LBD binder: 2; Beta apoptosis: 10; Mdm2 MdmX PPI: 29

What do the screens show for `Cc1ccc2[nH]c(=O)c(NC(N)=S)nc2c1`?
MPTP inh: 0; CSC inhib: 14; NR3A LBD binder: 11*; SKKanGAS inh: -5; Beta apoptosis: 3; Mdm2 MdmX PPI: 16

Results for CCCc1nn(C)c(C(=O)Nc2ccc3ccccc3c2)c1Cl ?
MPTP inh: 2; CSC inhib: 4; NR3A LBD binder: 17*; SKKanGAS inh: 3; Beta apoptosis: -1; Mdm2 MdmX PPI: -142

How did CCn1c(NC(=O)/C=C/c2ccc(F)cc2)nc2ccccc21 do in these assays?
MPTP inh: 2; CSC inhib: 20; NR3A LBD binder: 2; SKKanGAS inh: 62*; Beta apoptosis: 19; Mdm2 MdmX PPI: 42

What do the screens show for `COc1cccc(C(=O)Nc2ccc(NC(=O)C(C)(C)C)cn2)c1`?
MPTP inh: -3; NR3A LBD binder: 17*; SKKanGAS inh: 2; Beta apoptosis: 1; Mdm2 MdmX PPI: 8

Results for C/C(=N\Nc1cc(C)nc(-c2ccccc2O)n1)c1ccccc1 ?
MPTP inh: 1; CSC inhib: -1; NR3A LBD binder: 14*; SKKanGAS inh: 23; Mdm2 MdmX PPI: 25

How did COc1ccc(/C=C(/NC(=O)c2ccccc2Cl)C(=O)O)cc1 do in these assays?
MPTP inh: 1; NR3A LBD binder: -1; SKKanGAS inh: -3; Beta apoptosis: -2; Mdm2 MdmX PPI: -4

How did CCOc1ccccc1OCCCCOc1ccccc1F do in these assays?
MPTP inh: 1; CSC inhib: 2; NR3A LBD binder: 25*; SKKanGAS inh: 9; Beta apoptosis: 6; Mdm2 MdmX PPI: 16

How did COc1cccc(/C=N/NC(=O)N/N=C/c2cccc(OC)c2O)c1O do in these assays?
MPTP inh: 3; CSC inhib: 15; NR3A LBD binder: 35*; SKKanGAS inh: 3; Beta apoptosis: 7; Mdm2 MdmX PPI: 25

Results for Cc1cc(C)n(-c2nc(NCCO)c3c4c(sc3n2)CCCC4)n1 ?
MPTP inh: -2; CSC inhib: -3; NR3A LBD binder: 1; SKKanGAS inh: -4; Beta apoptosis: 80*; Mdm2 MdmX PPI: 11

Results for Cc1cccc(S(=O)(=O)c2c(N)n(-c3ccccc3)c3nc4ccccc4nc23)c1 ?
MPTP inh: 2; CSC inhib: 10; NR3A LBD binder: 12*; SKKanGAS inh: 24; Beta apoptosis: -4; Mdm2 MdmX PPI: -1

What do the screens show for `CCOC(=O)C1CCN(c2cc3c(cc2NC(=O)c2ccccc2)n(C)c(=O)n3C)CC1`?
MPTP inh: 0; CSC inhib: 9; NR3A LBD binder: 4; SKKanGAS inh: -9; Beta apoptosis: 6; Mdm2 MdmX PPI: 24

How did CCNc1nc(NCC)nc(-n2nc(C)cc2C)n1 do in these assays?
MPTP inh: -1; CSC inhib: -8; NR3A LBD binder: 1; SKKanGAS inh: 87*; Beta apoptosis: 16; Mdm2 MdmX PPI: 34

How did O=C(COc1cc2oc(=O)cc(-c3ccccc3)c2cc1Cl)NCc1ccccn1 do in these assays?
MPTP inh: -1; CSC inhib: 2; NR3A LBD binder: -2; SKKanGAS inh: -1; Beta apoptosis: -3; Mdm2 MdmX PPI: 11

Results for Cc1cc(NC(=O)c2ccc(C)s2)n(-c2nc3ccccc3[nH]2)n1 ?
MPTP inh: 4; CSC inhib: -2; NR3A LBD binder: 6; SKKanGAS inh: 52*; Beta apoptosis: 27; Mdm2 MdmX PPI: 23

What do the screens show for `O=C(NC(Cc1ccccc1)C(=O)O)/C(=C\c1ccc(Cl)cc1)NC(=O)c1ccccc1` (configuration not stated)?
MPTP inh: -1; CSC inhib: -2; NR3A LBD binder: -2; SKKanGAS inh: -1; Beta apoptosis: 4; Mdm2 MdmX PPI: 7

What do the screens show for `CCCOc1ccc(/C=N/NC(=O)c2nnn(-c3nonc3N)c2-c2cccs2)cc1OC`?
MPTP inh: -2; CSC inhib: 3; NR3A LBD binder: -2; SKKanGAS inh: 0; Beta apoptosis: -1; Mdm2 MdmX PPI: -7

Results for CCCCCCOc1ccc(N2C(=O)CC(S/C(N)=N/N=C(\C)c3cccs3)C2=O)cc1 (configuration not stated) ?
MPTP inh: 8; CSC inhib: 7; NR3A LBD binder: 9; SKKanGAS inh: 1; Beta apoptosis: 3; Mdm2 MdmX PPI: 13

How did CS(=O)(=O)c1ccccc1COC(=O)Nc1ccc(Cl)cc1 do in these assays?
MPTP inh: 1; CSC inhib: -19; NR3A LBD binder: -4; SKKanGAS inh: -9; Beta apoptosis: 4; Mdm2 MdmX PPI: 11

How did O=C(CNc1n[nH]c(=O)[nH]c1=O)N/N=C/C=C/c1ccccc1 do in these assays?
MPTP inh: -1; CSC inhib: -3; NR3A LBD binder: 0; SKKanGAS inh: 0; Beta apoptosis: -3; Mdm2 MdmX PPI: 0
